Unmarked numbers belong to inactive results. Results filed as inconclusive are left out. The source made the active and inactive calls. Unless noted, calls come from the whole dose curve; as a rule, active = well fitted curve in the direction sought with a large enough effect; inconclusive = small, poorly fitted or top-dose-only effect, or another doubt; inactive = no such curve, though single readings can be large; an effect the other way counts as inactive or inconclusive.

Assay [1] has as its target Lysosomal acid glucosylceramidase (Homo sapiens) (UniProt P04062). Nature of the assay: Glucocerebrosidase-p2 (AID 348; in the data active = potency below about 10 µM; note: potency is the fitted concentration of half-maximal effect). To be noted: purified GBA, blue fluorogenic substrate, 40 min. Put shortly: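 Compounds titrated from 0.6 nM upwards against 0.2 nM enzyme in pH 5.9 citric acid/KH2PO4, taurocholate, tween-20; blue fluorogenic substrate 80 uM, 40 min room temperature, stopped and read Ex 365/Em 440 for AC50.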

Assay [2] can be described thus: AP1 Signaling Pathway (AID 357; active = well fitted curve in either direction with a large enough effect, not every such curve was filed as active;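 note: ME-180 reporter cells stimulated with EGF at its EC50 level; % is set by controls: 0 for no effect and ±100 for the full control effect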). Particulars: ME-180 AP-1-bla reporter, EGF-induced, beta-lactamase ratio, 5 h; at 7.69 µM (top of the series) unless noted. A digest of the protocol:
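In this screen, ME-180 cells in Opti-MEM with 0.5% dialyzed FBS received EC50 EGF and compound titrations for 5 h. AP-1 reporter beta-lactamase was detected via CCF4 ratio, giving AC50 for positive and negative modulators.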

Assay [3] has as its target Cytochrome P450 1A2 (Homo sapiens) (UniProt P05177). Nature of the assay: p450-cyp1a2 (AID 410; calls by dose curve; note: potency is the fitted concentration of half-maximal effect). A digest of the protocol:
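Inhibition was calculated relative to 57 uM furafylline (full inhibition). The reaction used human CYP1A2 at 20nM with Luciferin-ME at its Km, 100uM, driven by an NADPH-regenerating system for 60 min at room temperature.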

A short description of assay [4]: Stat Signaling Pathway (AID 446; active = well fitted curve in either direction with a large enough effect, not every such curve was filed as active;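 note: ME-180 cervical cancer cells given 40 pM IL-6 alongside compound; SIE-controlled beta-lactamase reporter measured as 460/530 nm FRET emission ratio; % is set by controls: 0 for no effect and ±100 for the full control effect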). Particulars: ME-180 (cervical carcinoma) SIE beta-lactamase reporter, IL-6 stimulated, 5 h; at 7.69 µM (top of the series) unless noted. Put shortly:
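ME-180 SIE-bla cells; overnight plating; cpd + IL-6 40 pM, 5 h, 37 C; LiveBLAzer 2.5 h RT; 460/530 nm emission ratio. Normalized to 300 pM IL-6 and 125 nM JAK inhibitor controls.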

In assay [5] the target is Glucocorticoid receptor (Homo sapiens) (UniProt P04150). Nature of the assay: GR-GFP Redistribution (AID 450;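 active = compounds whose dose series gives a full or clear partial fitted curve of increased nuclear translocation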; note: potency is the fitted concentration of half-maximal effect). Particulars: U2OS GR-GFP nuclear translocation, laser cytometry, 2 h.
For assay [6] the target is unchanged. Nature of the assay: GR-EFC Redistribution (AID 451; calls by dose curve; note: potency is the fitted concentration of half-maximal effect). To be noted: CHO-K1 GR-EFC translocation, beta-gal luminescence, 2 h. A digest of the protocol: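 Translocation of GR-ED fusion to nuclear EA restores b-gal, read by luminescence after 1 h room-temperature detection. Engineered CHO-K1 biosensor cells, 1,000/well, exposed 2 h at 37 C to titrations up to 46 uM final.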

In assay [7] the target is Mitogen-activated protein kinase 10 (Mus musculus) (UniProt Q61831). Nature of the assay: JNK3 AlphaScreen Assay (AID 530; active = well fitted curve in either direction with a large enough effect, not every such curve was filed as active;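 note: kinase came from lysate of stimulated human HepG2 cells; signal reports phosphorylation of biotinylated GST-cJun 1-79 at Ser73 with 10 µM ATP; % is set by controls: 0 for no effect and ±100 for the full control effect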). A digest of the protocol:
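Room-temperature AlphaScreen kinase assay; pre-activated HepG2 lysate as JNK3 source, biotin-GST-cJun(1-79) substrate, 10 uM ATP, compound 15 min preincubation.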

Assay [8] deals with Cytochrome P450 3A4 (Homo sapiens) (UniProt P08684). Nature of the assay: qHTS Assay for Inhibitors and Substrates of Cytochrome P450 3A4 (AID 884). Note: potency is the fitted concentration of half-maximal effect; nearly all actives have a fitted effect of over 50% in size. A digest of the protocol: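 20 nM human CYP3A4 with 25 uM Luciferin-PPXE (at KM) in 200 mM KPO4, preincubated 10 min with compound; NADPH regeneration started a 60 min RT reaction. Luciferin detected by luminescence, normalized to 57 uM ketoconazole as full inhibition.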

For assay [9] the target is unchanged. Nature of the assay: qHTS Assay for Activators of Cytochrome P450 3A4 (AID 885). Note: nearly all actives have a fitted effect of over 65% in size. A digest of the protocol: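 20nM CYP3A4 + 25uM Luciferin-PPXE (=KM), 200mM KPO4; cpd 10 min RT; NADPH regen, 60 min RT; stop w/ detection buffer, 20 min; luminescence. Normalized to 57 uM ketoconazole.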
In assay [10] the target is Cytochrome P450 2C19 (Homo sapiens) (UniProt P33261). Nature of the assay: qHTS Assay for Inhibitors and Substrates of Cytochrome P450 2C19 (AID 899). Note: potency is the fitted concentration of half-maximal effect; nearly all actives have a fitted effect of over 60% in size. A digest of the protocol: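 5nM enzyme + 10uM Luciferin-H EGE (=KM), 50mM KPO4; cpd pin-transferred, 10 min 37C; NADPH regen, 60 min 37C; stopped w/ luciferin detection reagent, 20 min; luminescence. Normalized to 57uM ketoconazole (AC100).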

The target of assay [11] is Dual specificity protein kinase CLK4 (Homo sapiens) (UniProt Q9HAZ1). The assay is described as follows: qHTS Assay for Inhibitors of CDC-like Kinase 4 (Kinase-Glo Assay) (AID 1770). Note: potency is the fitted concentration of half-maximal effect; nearly all actives have a fitted effect of over 65% in size. A digest of the protocol: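 Substrate mix (RS peptide 100 uM, ATP 1 uM) dispensed, compound pinned in, then Clk4 added to 25 nM final. Incubated 4.5 h at RT; Kinase-Glo reagent added, luminescence read after 5 min.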

The target is the same in assay [12]. Nature of the assay: qHTS Assay for Inhibitors of CDC-like Kinase 4 (ADP-Glo Assay) (AID 1771). Note: potency is the fitted concentration of half-maximal effect; nearly all actives have a fitted effect of over 70% in size. Put shortly:
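Kinase reaction: Clk4 at 25 nM, RS repeat peptide substrate at 100 uM, ATP at 1 uM, 1 hr, room temperature. Product ADP detected as luciferase signal via ADP-Glo.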

The target in assay [13] is Ubiquitin carboxyl-terminal hydrolase 1 (Homo sapiens) (UniProt O94782). Nature of the assay: Inhibitors of USP1/UAF1: Pilot qHTS (AID 504865).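 Note: rhodamine fluorescence freed from ubiquitin-rhodamine substrate followed over time; top concentration of the series differs between compounds; % is set by controls: 0 for no effect and ±100 for the full control effect; nearly all actives have a fitted effect of over 35% in size.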 A digest of the protocol: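 In 50mM HEPES pH 7.8 containing 0.5mM EDTA, 1mM TCEP, 0.1 mg/ml BSA and 0.01% Tween-20, 1nM USP1/UAF1 is exposed to compound for 15 min, then Ub-Rho (150nM final) is added and fluorescence is read over time.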

Assay [14] can be described thus: Primary qHTS for small molecule stabilizers of the endoplasmic reticulum resident proteome: Secreted ER Calcium Modulated Protein (SERCaMP) assay (AID 1508630). Note: % is set by controls: 0 for no effect and ±100 for the full control effect. Put shortly: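 GLuc-SERCaMP-expressing SH-SY5Y cells, pretreated 16 h with compound, are challenged with thapsigargin to empty ER calcium stores; after 4 h, coelenterazine is added directly to the medium and luminescence is imaged.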

Assay [15] is described as follows: NFAT Signaling Pathway (AID 444; active = well fitted curve in either direction with a large enough effect, not every such curve was filed as active). Particulars: Jurkat NFAT-bla M1, carbachol, beta-lactamase ratio, 5 h; at 7.69 µM (top of the series) unless noted. Put shortly:
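Read-out: CCF4 FRET ratio (460 nm/530 nm) after 1 h RT dye loading, used for %activity and AC50 from titration series. Cells: Jurkat NFAT-β-lactamase/M1 line, treated with compound plus 1 uM carbachol for 5 h, 37 °C.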

Assay [16] deals with 3',5'-cyclic-AMP phosphodiesterase 4B (Homo sapiens) (UniProt Q07343). The assay is described as follows: qHTS Assay for Inhibitors of PDE-IV (AID 607; active = well fitted activation curve with a large enough effect in the main read-out, with a control signal flat, not every such curve was filed as active; note: % of control where 0% means no effect). Put shortly:
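ACTOne HEK293 cells carry a modified cAMP-gated CNG channel and express endogenous PDE4; plated 1000 cells/well, compounds up to 22.9 uM final. Membrane-potential dye fluorescence (ex 535/em 590) was read; parental cells received 10 uM forskolin + 100 uM RO 20-1724.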

Sequence of Cytochrome P450 2C19 (Homo sapiens) (P33261 whole entry, looked up): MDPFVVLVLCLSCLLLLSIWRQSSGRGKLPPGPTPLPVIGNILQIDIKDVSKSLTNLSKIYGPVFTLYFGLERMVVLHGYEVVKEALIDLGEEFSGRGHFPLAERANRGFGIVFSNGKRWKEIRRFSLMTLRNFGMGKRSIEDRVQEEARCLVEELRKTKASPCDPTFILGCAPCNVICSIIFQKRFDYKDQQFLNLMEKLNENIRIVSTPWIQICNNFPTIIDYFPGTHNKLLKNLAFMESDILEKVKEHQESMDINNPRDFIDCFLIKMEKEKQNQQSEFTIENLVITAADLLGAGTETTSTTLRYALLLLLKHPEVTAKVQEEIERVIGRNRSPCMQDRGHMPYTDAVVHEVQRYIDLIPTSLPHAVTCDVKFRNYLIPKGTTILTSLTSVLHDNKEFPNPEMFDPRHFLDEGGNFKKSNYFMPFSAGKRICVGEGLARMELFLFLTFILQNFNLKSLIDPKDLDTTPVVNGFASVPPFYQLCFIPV
Sequence of Glucocorticoid receptor (Homo sapiens) (P04150 whole entry, looked up, the tested form may be a part): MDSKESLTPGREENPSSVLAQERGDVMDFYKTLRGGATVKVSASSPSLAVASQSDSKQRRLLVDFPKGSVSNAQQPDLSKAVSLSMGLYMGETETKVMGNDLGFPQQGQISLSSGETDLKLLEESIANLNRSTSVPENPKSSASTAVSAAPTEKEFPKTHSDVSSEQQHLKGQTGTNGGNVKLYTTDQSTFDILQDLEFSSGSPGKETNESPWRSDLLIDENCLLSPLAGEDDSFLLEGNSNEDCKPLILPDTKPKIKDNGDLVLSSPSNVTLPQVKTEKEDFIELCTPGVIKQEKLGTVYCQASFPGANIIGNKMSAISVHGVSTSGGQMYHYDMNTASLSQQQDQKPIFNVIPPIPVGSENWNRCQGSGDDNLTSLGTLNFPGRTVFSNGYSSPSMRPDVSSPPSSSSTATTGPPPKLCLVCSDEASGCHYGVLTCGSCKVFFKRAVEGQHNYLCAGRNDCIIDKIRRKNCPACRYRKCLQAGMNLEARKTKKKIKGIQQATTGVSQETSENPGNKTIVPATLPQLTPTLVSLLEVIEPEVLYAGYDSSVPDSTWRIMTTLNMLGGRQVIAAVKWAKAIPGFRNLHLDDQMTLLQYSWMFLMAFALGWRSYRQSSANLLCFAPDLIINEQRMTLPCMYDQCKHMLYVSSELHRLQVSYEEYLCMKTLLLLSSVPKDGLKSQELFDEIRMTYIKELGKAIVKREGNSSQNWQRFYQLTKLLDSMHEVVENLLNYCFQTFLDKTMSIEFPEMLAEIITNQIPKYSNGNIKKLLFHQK
Sequence of Lysosomal acid glucosylceramidase (Homo sapiens) (P04062 whole entry, looked up): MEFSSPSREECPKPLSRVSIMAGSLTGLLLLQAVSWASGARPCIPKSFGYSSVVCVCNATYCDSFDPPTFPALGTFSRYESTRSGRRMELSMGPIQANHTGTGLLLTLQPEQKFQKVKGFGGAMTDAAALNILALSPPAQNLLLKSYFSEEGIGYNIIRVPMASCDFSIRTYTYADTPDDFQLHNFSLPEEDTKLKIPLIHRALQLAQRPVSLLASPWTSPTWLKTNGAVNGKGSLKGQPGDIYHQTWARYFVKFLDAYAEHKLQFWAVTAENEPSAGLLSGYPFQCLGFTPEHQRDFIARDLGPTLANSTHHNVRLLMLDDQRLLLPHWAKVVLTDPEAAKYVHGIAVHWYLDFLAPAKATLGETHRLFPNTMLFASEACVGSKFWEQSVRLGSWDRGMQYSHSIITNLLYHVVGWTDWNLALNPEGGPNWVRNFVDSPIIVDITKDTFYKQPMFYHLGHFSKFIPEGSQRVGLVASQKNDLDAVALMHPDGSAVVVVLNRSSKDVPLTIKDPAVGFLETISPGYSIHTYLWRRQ
Sequence of Ubiquitin carboxyl-terminal hydrolase 1 (Homo sapiens) (O94782 whole entry, looked up): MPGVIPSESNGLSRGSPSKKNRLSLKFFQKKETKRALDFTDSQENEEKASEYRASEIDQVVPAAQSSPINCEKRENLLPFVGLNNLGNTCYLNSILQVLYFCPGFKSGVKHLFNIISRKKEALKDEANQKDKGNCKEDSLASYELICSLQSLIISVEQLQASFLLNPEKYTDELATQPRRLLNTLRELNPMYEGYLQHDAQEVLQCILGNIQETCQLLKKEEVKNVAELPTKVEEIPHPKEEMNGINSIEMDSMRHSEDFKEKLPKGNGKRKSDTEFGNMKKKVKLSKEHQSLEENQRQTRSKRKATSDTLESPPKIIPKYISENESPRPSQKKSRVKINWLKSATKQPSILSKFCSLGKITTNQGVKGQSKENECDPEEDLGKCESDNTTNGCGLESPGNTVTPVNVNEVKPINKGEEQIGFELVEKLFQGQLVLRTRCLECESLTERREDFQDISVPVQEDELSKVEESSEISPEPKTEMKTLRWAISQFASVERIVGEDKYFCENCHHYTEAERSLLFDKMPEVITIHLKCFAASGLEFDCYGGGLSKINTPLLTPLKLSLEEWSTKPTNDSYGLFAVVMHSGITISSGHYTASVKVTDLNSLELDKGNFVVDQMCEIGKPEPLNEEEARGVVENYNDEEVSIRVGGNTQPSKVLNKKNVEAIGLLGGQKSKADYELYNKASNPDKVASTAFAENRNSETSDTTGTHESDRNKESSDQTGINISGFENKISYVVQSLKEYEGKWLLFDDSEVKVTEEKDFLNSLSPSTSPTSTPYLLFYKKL
Sequence of 3',5'-cyclic-AMP phosphodiesterase 4B (Homo sapiens) (Q07343 whole entry, looked up): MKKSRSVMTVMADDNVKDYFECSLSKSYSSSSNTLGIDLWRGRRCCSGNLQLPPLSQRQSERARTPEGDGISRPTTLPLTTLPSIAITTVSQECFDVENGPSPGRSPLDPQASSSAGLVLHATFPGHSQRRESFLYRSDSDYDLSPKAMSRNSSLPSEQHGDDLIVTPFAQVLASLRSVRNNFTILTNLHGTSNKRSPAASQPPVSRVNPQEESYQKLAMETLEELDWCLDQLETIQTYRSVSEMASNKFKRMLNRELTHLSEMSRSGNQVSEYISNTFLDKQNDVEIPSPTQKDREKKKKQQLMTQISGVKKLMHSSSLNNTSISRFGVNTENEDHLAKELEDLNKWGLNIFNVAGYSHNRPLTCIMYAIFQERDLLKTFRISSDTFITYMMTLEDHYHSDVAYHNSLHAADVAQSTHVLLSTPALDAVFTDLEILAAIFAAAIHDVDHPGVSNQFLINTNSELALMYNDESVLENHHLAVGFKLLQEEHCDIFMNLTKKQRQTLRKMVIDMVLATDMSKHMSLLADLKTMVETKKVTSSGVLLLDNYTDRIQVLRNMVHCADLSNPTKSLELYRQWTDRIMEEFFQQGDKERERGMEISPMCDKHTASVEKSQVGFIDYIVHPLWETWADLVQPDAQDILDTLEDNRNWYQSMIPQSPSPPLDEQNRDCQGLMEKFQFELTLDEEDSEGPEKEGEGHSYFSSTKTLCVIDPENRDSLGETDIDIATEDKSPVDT
Sequence of Cytochrome P450 1A2 (Homo sapiens) (P05177 whole entry, looked up): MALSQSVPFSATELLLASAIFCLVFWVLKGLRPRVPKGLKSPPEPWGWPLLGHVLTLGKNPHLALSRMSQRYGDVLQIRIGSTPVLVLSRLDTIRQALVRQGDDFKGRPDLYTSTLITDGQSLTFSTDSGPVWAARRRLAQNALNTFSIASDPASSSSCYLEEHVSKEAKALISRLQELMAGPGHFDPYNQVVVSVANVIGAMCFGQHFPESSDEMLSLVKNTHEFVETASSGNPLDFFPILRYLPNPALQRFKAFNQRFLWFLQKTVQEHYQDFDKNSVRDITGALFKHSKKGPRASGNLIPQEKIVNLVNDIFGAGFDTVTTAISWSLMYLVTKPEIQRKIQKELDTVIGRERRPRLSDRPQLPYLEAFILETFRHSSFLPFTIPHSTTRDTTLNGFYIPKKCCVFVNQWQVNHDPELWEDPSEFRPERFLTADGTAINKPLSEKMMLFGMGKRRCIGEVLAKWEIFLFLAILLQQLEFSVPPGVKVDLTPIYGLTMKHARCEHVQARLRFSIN
Sequence of Cytochrome P450 3A4 (Homo sapiens) (P08684 whole entry, looked up): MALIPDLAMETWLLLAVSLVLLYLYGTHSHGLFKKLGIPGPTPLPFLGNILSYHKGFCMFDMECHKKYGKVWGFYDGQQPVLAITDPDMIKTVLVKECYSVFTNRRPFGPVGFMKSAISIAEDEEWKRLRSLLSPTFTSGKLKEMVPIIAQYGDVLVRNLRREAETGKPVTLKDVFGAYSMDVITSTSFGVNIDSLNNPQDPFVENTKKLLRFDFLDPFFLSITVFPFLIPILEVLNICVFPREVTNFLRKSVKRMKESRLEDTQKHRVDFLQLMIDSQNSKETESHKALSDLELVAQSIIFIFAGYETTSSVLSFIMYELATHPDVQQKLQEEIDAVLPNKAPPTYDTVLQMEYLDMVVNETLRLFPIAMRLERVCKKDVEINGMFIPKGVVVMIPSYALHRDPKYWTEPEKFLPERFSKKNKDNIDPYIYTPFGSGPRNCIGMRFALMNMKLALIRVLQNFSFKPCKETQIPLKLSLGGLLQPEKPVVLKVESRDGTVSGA
Sequence of Dual specificity protein kinase CLK4 (Homo sapiens) (Q9HAZ1 whole entry, looked up): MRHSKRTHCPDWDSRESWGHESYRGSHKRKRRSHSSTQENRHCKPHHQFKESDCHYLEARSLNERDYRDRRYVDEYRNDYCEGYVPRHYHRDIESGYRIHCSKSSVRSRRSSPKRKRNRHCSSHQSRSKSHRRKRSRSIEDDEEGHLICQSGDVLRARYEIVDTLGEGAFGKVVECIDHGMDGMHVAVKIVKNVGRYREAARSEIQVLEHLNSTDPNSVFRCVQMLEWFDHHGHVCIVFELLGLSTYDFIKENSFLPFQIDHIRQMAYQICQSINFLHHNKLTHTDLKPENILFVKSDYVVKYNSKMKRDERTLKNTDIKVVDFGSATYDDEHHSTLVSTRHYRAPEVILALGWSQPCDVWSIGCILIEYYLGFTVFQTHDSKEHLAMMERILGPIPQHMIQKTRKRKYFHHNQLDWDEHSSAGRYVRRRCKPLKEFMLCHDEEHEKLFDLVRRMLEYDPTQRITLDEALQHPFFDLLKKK

On to `FC(F)(F)c1ccccc1-c1ccc2ncnc(NC3CC3)c2c1`, for which the Potency in assay [1] was > 11.4 µM; in assay [3], 0.316 µM (active); in assay [5], > 46 µM; in assay [6], > 46 µM; in [8] it was 1.58 µM (active); in assay [10] it was 2 µM (active). Besides, the Potency in assay [11] and in assay [12] was 25.1 µM (active) throughout. Further, in assay [2], the activity change, negative = inhibition was 10%. Further, in assay [4], the activity, negative = inhibition was -18.8%. For the same compound, the Potency entry in assay [7], in [9] and in assay [13] was “inactive” in each case. Further, in assay [14], the outcome was inactive.

With `CN(C)c1ccc(-c2cncnc2-n2ccnc2)cc1`, the Potency is > 11.4 µM in [1]; 2.51 µM (active) in assay [3]; > 46 µM in assay [5]; > 46 µM in assay [6]; 2.51 µM (active) in [8]; 3.98 µM (active) in assay [10]. The Potency in assay [11] is 14.1 µM (active); in [12] it was 25.1 µM (active). For the same compound, the activity change, negative = inhibition in assay [2] is -3.44%; in [15] it was 4.48%. In addition, in assay [4], the activity, negative = inhibition was 10.2%. For the same compound, the Potency result in assay [7], in assay [16], in assay [9] and in assay [13] was “inactive” in each case. For the same compound, the result in assay [14] was inactive.

Take `COc1ccccc1CCn1c(=O)cnc2cncnc21`: the Potency in assay [1] is > 11.4 µM; in assay [5], > 9.22 µM; in assay [6], > 46 µM; in [11], 17.8 µM (active); in assay [12], 25.1 µM (active). Also, the activity change, negative = inhibition in assay [2] is -0.594%; in [15], 6.39%. In addition, in assay [4], the activity, negative = inhibition was -7.13%. The Potency result in assay [7], in [16] and in assay [13] was “inactive” in each case. For the same compound, in [14], the result was inactive.

For the compound `COc1cccc(-c2cncnc2NCc2cccc(C)c2)c1`, the Potency in assay [1] is > 11.4 µM; in [3], 2 µM (active); in assay [5] it was > 46 µM; in [6], > 46 µM; in [8] it was 0.398 µM (active); in assay [10] it was 0.794 µM (active). Moreover, the Potency is 31.6 µM (active) in [11] and 25.1 µM (active) in assay [12]. Besides, the results for the activity change, negative = inhibition in [2] and in assay [15] were -11.8% and -0.339%, respectively. The activity, negative = inhibition in assay [4] was -10.4%. The Potency result in assay [7], in assay [9] and in assay [13] was “inactive” in each case. Besides, the outcome in assay [14] was inactive.

Take `Cc1noc(C)c1-c1ccc2ncnc(N3CCC(C(=O)O)CC3)c2c1`: the Potency in assay [1] is > 11.4 µM; in assay [3], 25.1 µM (active); in assay [6] it was > 46 µM; in assay [11], 25.1 µM (active); in assay [12] it was 25.1 µM (active). Besides, the values for the activity change, negative = inhibition in [2] and in [15] were 8.06% and -4.03%, respectively. Also, the activity, negative = inhibition in assay [4] is 10.8%. Moreover, the Potency result in assay [7], in [16] and in assay [13] was “inactive” each time. Also, the outcome in assay [14] was inactive.

These data come from PubChem BioAssay (NCATS).
